# Cycloheximide cs – counter-screen for Shiga toxin inhibitors: cycloheximide protein synthesis inhibition; AID 2314; max response, %; cell reporter, cycloheximide protein synthesis inhibition counterscreen; hit rate 12% among 300,000; in the data active means max response mostly above about 13%, no sharp cut-off; inactive means mostly below about 14%; further: read at 38.3 µM for the half of the compounds with a filed dose
# LASV entry inh – blocks Lassa virus binding to or entry into cells; Lassa virus pseudotype entry inhibition, cell reporter; Potency, µM (highest dose often 37.9 µM), hits mostly inhibitors; hit rate 1.2% among 300,000; calls by dose curve; tested in HEK293 cells; further: nearly all actives have a fitted effect of over 50% in size
# Pf growth 48h – P. falciparum growth inhibition at 48 hours (one generation); P. falciparum luciferase growth in erythrocytes, 48 h; Potency, µM (top dose mostly 28.7 µM), hits mostly inhibitors; hit rate 5.9% among 310,000
#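 Parasite viability was followed by luminescence of a genomically integrated firefly luciferase. Cultures held 0.1% parasitemia at 2% hematocrit (final), incubated under 5% CO2 at 37 C.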
# MARV entry inh – inhibitors of Marburg virus binding or cell entry | Marburg virus pseudotyped entry inhibition, cell reporter | Potency, µM (highest dose often 37.8 µM), actives largely listed as inhibitors | hit rate 1.8% among 300,000; calls by dose curve; tested in HEK293 cells
# Pf growth 96h – P. falciparum growth inhibition at 96 hour, primary screen for plastid delayed-death inhibitors. P. falciparum luciferase reporter growth, 96 h. Potency, µM (doses to about 28.7 µM), most hits filed as inhibitors. hit rate 6.9% among 320,000
#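 Compounds incubated with erythrocytes infected by luciferase-expressing P. falciparum (2% hematocrit, 0.05% parasitemia final) for 96 hours, 37 C in 5% CO2. Growth inhibition scored as decreased luciferase luminescence.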
# Shiga toxin inh – blocks Shiga toxin action in Vero cells. Vero cells, Shiga toxin protein synthesis inhibition reporter. inhibition, % at 38.7 µM. hit rate 9.2% among 290,000. AID 2315; in the data active means inhibition mostly above about 28%, no sharp cut-off; inactive means mostly below about 43%
# Hits are given with their value; 0 = inactive; ? = inconclusive; - = not tested or not shown; + = active, no number; [ ] = dose if it differs, or a comment. This is a sample that favours compounds with a hit; in the whole collection about 19% have one here. Unless noted, the call rests on the fitted dose curve; in most records, active means well fitted inhibition curve with a large enough effect; inconclusive means small, poorly fitted or top-dose-only effect, or another doubt; inactive means no such curve, though single readings can be large or run the other way.
SMILES,Cycloheximide cs,LASV entry inh,Pf growth 48h,MARV entry inh,Pf growth 96h,Shiga toxin inh
CC1CCC(=O)N(CCSc2ccccc2)CC1 (stereo not given),25,-,0,-,0,37
CC1=NN(c2ccccc2)C(=O)C1N=Nc1ccc(N)cc1 (stereo not given),55,0,0,0,?,80
CC1=C(C(=O)Nc2ccc(Cl)cc2)C(c2ccccc2F)n2nc(SCc3cccc(Cl)c3)nc2N1 (stereo not given),-,0,-,0,-,-
CC(=O)c1ccc2oc3ccccc3c(=O)c2c1,0,-,0,-,0,17
CCCc1c(C(=O)Nc2ccc(F)cc2F)cnn1-c1ccccc1,17,-,0,0,0,0
COc1ccc(C2C3=C(N=C4SCC(=O)N42)c2ccccc2CC3)cc1 (stereo not given),39,0,?,?,12µM,76
O=c1oc2ccccc2c(NC2CCCCC2)c1NS(=O)(=O)c1ccc(F)c(Cl)c1,0,?,0,?,?,0
CCCCOc1cccc(NC(=O)CSc2nncn2C)c1,0,?,0,0,0,0
CC(C)C[C@@H]1NC(=O)[C@H](C(C)C)NC(=O)c2cc([N+](=O)[O-])cc(I)c2NCC[C@@H](C(N)=O)NC1=O,0,0,?,0,2.1µM,0
O=C(NNS(=O)(=O)c1ccccc1)C(O)(c1ccccc1)c1ccccc1,0,0,0,0,0,0
c1ccc(Cn2c(SCc3cn4cccnc4n3)nnc2-c2ccco2)cc1,0,0,0,0,11.7µM,0
CC(C)C(=O)NCC(c1ccc2c(c1)OCO2)N1CCN(c2ccccc2F)CC1 (stereo not given),-,0,-,-,-,-
CN(C)S(=O)(=O)Oc1ccc(C(=O)Nc2cccc(C(F)(F)F)c2)cc1,0,-,?,-,1.65µM,0
c1ccc(-c2nc3ccccc3[nH]2)cc1,31,-,0,-,0,47
CCOC(=O)C(NC(=O)c1ccc(OC)cc1)(Nc1cc(C)on1)C(F)(F)F (stereo not given),0,0,0,?,0,0
O=C1CC(c2ccco2)=Nc2ccccc2N1,11,0,0,0,0[5.75 µM],0
COc1ccc2nc(N=Nc3ccc(N(C)C)cc3)sc2c1,31,?,0,?,0,126
Cc1cc2cc3c(cc2nc1SCC(=O)N1CCOCC1)OCO3,0,-,0,0,0,0
CC(Oc1ccc2cc(-c3ccccc3)c(=O)oc2c1)C(=O)NCC1CCC(C(=O)O)CC1 (stereo not given),0,-,0,-,0,0
CC1(c2cc(F)ccc2F)NC(=O)N(CC(=O)Nc2cccc(S(=O)(=O)N3CCCC3)c2)C1=O (stereo not given),-,-,12µM,-,?,-
CCC(C)Sc1ccc([C@@H]2[C@H]3C(=O)N(CC)C(=O)[C@H]3[C@]3(C(=O)OC)CCCN23)cc1OC (stereo not given in full),-,-,12µM,-,10µM,-
Cc1cc(OC(=O)c2cccs2)ccc1C(C)C,0,0,-,0,?,0
Cn1cccc1C(=O)/C(C#N)=C/c1ccc(F)cc1,19,0,-,0,0,0
CC(=O)Nc1ccc(NC(=O)c2cc(S(=O)(=O)N3CCCCC3)ccc2N2CCOCC2)cc1,-,0,-,0,-,-
C#CCNc1ccncc1S(=O)(=O)NC(=O)NC(C)C,0,0,0,0,0,0
SMILES,Cycloheximide cs,LASV entry inh,Pf growth 48h,MARV entry inh,Pf growth 96h,Shiga toxin inh
COc1cc2c(cc1OC)CN(S(=O)(=O)c1cccs1)CC2,0,0,0,0,0,0
Cc1ccc(C(=O)Nc2ncc3c(n2)CC(c2ccco2)CC3=O)cc1 (stereo not given),26,0,0,?,0,0
Cc1ccc(COC(=O)CN2C(=O)NC3(CCCCC3C)C2=O)cc1 (stereo not given),-,0,0,0,?,-
COc1ccc(-c2nc(C(=O)NCCCN3CCOCC3)cc3c2[nH]c2ccccc23)cc1OC,0,-,?,-,5.2µM,0
CC(N)Cc1c[nH]c2ccc(O)cc12 (stereo not given),-,0,-,?,-,-
CCOC(=O)Nc1ccc2c(c1)N(C(=O)CCN(C)C)c1ccccc1CC2,0,-,0,-,0,0
CC(=O)Nc1cccc(C(=O)OCC(=O)NC(=O)Cc2ccccc2)c1,-,0,0,?,0,-
CC(=O)Oc1ccc(C(=O)[C@H]2[C@H]3C(=O)N(c4ccc(C)cc4C)C(=O)[C@H]3[C@@H]3C=CC=NN32)cc1,0,0,?,0,0,0
COc1ccc(C(=O)Nn2c(SCC(=O)c3ccccc3)nc3ccccc3c2=O)cc1,38,?,0,?,0,0
COc1ccc2nc(/N=C/c3cccc(OC)c3O)sc2c1,26,0,0,0,0,0
O=S(=O)(N/N=C\c1ccc2c(c1)OCO2)c1ccccc1,0,0,0,0,0,0
CCOc1ccc2nc(SCc3ccc(OC)cc3)sc2c1,20,?,0,0,?,0
O=C(c1ccc2c(c1)N(Cc1ccc(F)cc1)CCS2)N1CCOCC1,0,0,0,0,10µM,0
COc1ccc2oc(C(=O)Nc3ccccn3)c(C)c2c1,56.7,0,0,?,0,66.0
O=C(Nc1ccc2nn(-c3ccccc3)nc2c1)c1cccnc1,22,0,0,?,0,0
Cc1ccc(/C=C/C(=O)Nc2nc3ccccc3[nH]2)cc1,36.7,0,0,?,0,35.1
Clc1cccc(Cl)c1Cn1cnc(=NCc2ccco2)c2[nH]cnc21,22,0,15µM,?,-,0
CCOC(=O)c1cnn(CCOC(=O)c2ccc(F)cc2)c1NC(=O)c1ccc(F)cc1,0,0,0,0,0,0
NC(=O)NC(=O)CSc1nnc(-c2ccco2)n1Cc1ccccc1,0,0,0,0,0,0
COc1ccc(N2C(=O)c3cccc4c(N(C)CCO)ccc(c34)C2=O)cc1,0,-,10.4µM,-,0,0
CCOC(=O)c1ccc(NC(=O)Nc2cccc(C)n2)cc1,0,-,0,-,0,0
O=C(CSc1ccccn1)N1CCN(c2ccccc2)CC1,34.8,0,0,0,-,35.1
CC(=O)c1c(C)[nH]c(C(=O)Nc2ccc(S(=O)(=O)N(C)C)cc2)c1C,0,0,?,0,13.1µM,0
O=C(NCCc1c[nH]c2ccccc12)c1ccc(Br)o1,-,0,-,0,-,-
CCCC[C@]1(C(=O)OCC)C[C@H](CN2CCOCC2)OC1=O,-,-,-,0,-,-
SMILES,Cycloheximide cs,LASV entry inh,Pf growth 48h,MARV entry inh,Pf growth 96h,Shiga toxin inh
CCOc1nc(-c2ccccc2)ccc1-c1noc(COC)n1,0,?,?,0,?,0
Cn1c(C(=O)NC2CCCCC2)cc2c(=O)n3ccccc3nc21,23,-,0,-,0,0
CC1CCCN(c2nc3ccsc3c(=O)s2)C1 (stereo not given),44,0,0,0,-,119
Cn1c(=O)[nH]c(=O)c2c1nc(Br)n2CC(O)COc1ccccc1 (stereo not given),0,0,-,0,0,0
Cc1ccc(NC(=O)CCC(=O)N/N=C/c2coc3ccc(F)cc3c2=O)cc1,-,0,-,0,-,-
CCc1ccc(N2C(=O)NC(=O)/C(=C/c3ccsc3)C2=O)cc1,0,-,0,-,?,0
N#C/C(=C\c1cccc(OCC(=O)O)c1)c1nc2ccccc2[nH]1,24.9,-,0,-,?,0
CN(C)C(=O)COc1ccc2cc(-c3ccccc3)c(=O)oc2c1,25,0,0,?,0[5.75 µM],54

# Bioassay records from PubChem BioAssay.
